In PubChem BioAssay (EPA / NIEHS):
Values joined by “and” are separate entries in the source; they are usually repeats but may differ in a detail not shown here. Equal values may be shown once. Records with an inconclusive call do not appear. Active and inactive are the calls of the source. How the source made its calls: active means hit-call score of the fitted dose curve at least 0.9, where 1 is the maximum; inconclusive means response in the unintended direction; inactive means score below 0.9.

target: Cellular tumor antigen p53 (Homo sapiens) (UniProt P04637); assay: TOX21_p53_BLA_p2_ratio: Tox21 HCT-116 p53 Agonism Beta-lactamase Assay, Ratio, Phase 2 (AID 2283592)
Sequence (P04637 whole entry, looked up): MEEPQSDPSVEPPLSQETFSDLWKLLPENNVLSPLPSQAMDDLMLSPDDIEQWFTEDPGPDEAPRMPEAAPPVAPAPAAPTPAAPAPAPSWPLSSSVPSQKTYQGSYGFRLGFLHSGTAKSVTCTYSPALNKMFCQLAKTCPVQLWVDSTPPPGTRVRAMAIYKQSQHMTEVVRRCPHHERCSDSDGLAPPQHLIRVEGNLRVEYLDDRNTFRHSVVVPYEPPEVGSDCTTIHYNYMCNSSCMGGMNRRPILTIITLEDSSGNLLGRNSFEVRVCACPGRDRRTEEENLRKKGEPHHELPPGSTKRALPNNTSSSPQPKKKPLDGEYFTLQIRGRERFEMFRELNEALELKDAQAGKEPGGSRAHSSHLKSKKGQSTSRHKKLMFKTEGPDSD
In short: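 HCT116 p53-bla; 4000 cells/well; 5 h pre-incubation; cpd in DMSO, 217-fold dilution; 16 h 37C/5% CO2; CCF4-AM 2 h RT; Ex 405, Em 460/530 ratio; DMSO = baseline; positive fitting direction.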

Row | Compound | AC50 | outcome
1 | CC(C)C[C@H](NC(=O)[C@H](Cc1ccccc1)NC(=O)c1cnccn1)B(O)O | 9.74 nM (active) and 12.9 nM (active) | 
2 | C#CCC(Cc1cnc2nc(N)nc(N)c2n1)c1ccc(C(=O)N[C@@H](CCC(=O)O)C(=O)O)cc1 (some centres undefined) | 0.43 µM (active) | 
3 | NC(N)=NCc1cccc(I)c1 |  | inactive
4 | O=C(Oc1cccc2cccnc12)c1ccccc1 |  | inactive
5 | O=C(Nc1ccc(Cl)c(Cl)c1)C1CC1 |  | inactive
6 | Oc1ccc(N=Nc2ccccc2)cc1 | 87.4 µM (active) | 
7 | COC(=O)C1=C(C)NC(C)=C(C(=O)OCCN2CCN(C(c3ccccc3)c3ccccc3)CC2)C1c1cccc([N+](=O)[O-])c1 (centres undefined) |  | inactive
8 | Cc1c(N(C)CS(=O)(=O)O)c(=O)n(-c2ccccc2)n1C |  | inactive
9 | N#C/C(=C1/SC[C@@H](c2ccc(Cl)cc2Cl)S1)n1ccnc1 |  | inactive
10 | C[C@]12C=CC(=O)C=C1[C@@H](F)C[C@@H]1[C@@H]2[C@@H](O)C[C@@]2(C)[C@H]1CC[C@]2(O)C(=O)CO |  | inactive
11 | CCCCCCCCCCCCCC[N+](C)(C)Cc1ccccc1 |  | inactive
12 | CN[C@H]1CC[C@@H](c2ccc(Cl)c(Cl)c2)c2ccccc21 |  | inactive
13 | O=C1Nc2ccc(Cl)cc2[C@@](C#CC2CC2)(C(F)(F)F)O1 |  | inactive
14 | CC(=O)Oc1ccc2c(c1)CC[C@@H]1[C@@H]2CC[C@]2(C)[C@@H](O)CC[C@@H]12 |  | inactive
15 | CC(C)C[C@H](NC(=O)[C@H](CCc1ccccc1)NC(=O)CN1CCOCC1)C(=O)N[C@@H](Cc1ccccc1)C(=O)N[C@@H](CC(C)C)C(=O)[C@@]1(C)CO1 | 0.108 µM (active) | 
16 | CCCCCCCCCCCCCCCCC(C(=O)O)C(O)(CC(=O)O)C(=O)O (centres undefined) |  | inactive
17 | COc1cc([C@@H]2c3cc4c(cc3C(O[C@@H]3O[C@@H]5COC(c6cccs6)O[C@H]5[C@H](O)[C@H]3O)C3COC(=O)[C@@H]32)OCO4)cc(OC)c1O (some centres undefined) | 0.717 µM (active) | 
18 | Cc1cc(-n2c(=O)[nH]c(=O)n(C)c2=O)ccc1Oc1ccc(S(=O)(=O)C(F)(F)F)cc1 |  | inactive
19 | NC(=O)n1c(O)c(C(=O)c2cccs2)c2cc(Cl)ccc21 | 26.9 µM (active) | 
20 | CCC(=C(CC)c1ccc(O)cc1)c1ccc(O)cc1 | 7.14 µM (active) | 

Row | Compound | AC50 | outcome
21 | CCC(C)n1ncn(-c2ccc(N3CCN(c4ccc(OC[C@H]5CO[C@](Cn6cncn6)(c6ccc(Cl)cc6Cl)O5)cc4)CC3)cc2)c1=O (some centres undefined) |  | inactive
22 | C#C[C@]1(O)CC[C@H]2[C@@H]3CCc4cc(OC5CCCC5)ccc4[C@H]3CC[C@@]21C |  | inactive
23 | Cc1ccc(/C=N/n2c(-c3ccccc3)csc2=S)cc1 |  | inactive
24 | COC(=O)C1=C(C)NC(COC(N)=O)=C(C(=O)OC(C)C)C1c1cccc(Cl)c1Cl (centres undefined) | 33.5 µM (active) | 
25 | CC(C)(C)CC(C)(C)c1ccc(O)c(Cc2ccc(Cl)cc2Cl)c1 | 35.4 µM (active) | 
26 | Cc1cc(Nc2ccccc2C(=O)O)ccc1Cl | 8.52 µM (active) | 
27 | COC(=O)C1=C(C)NC(C)=C(C(=O)OCC(C)=O)C1c1ccccc1[N+](=O)[O-] (centres undefined) |  | inactive
28 | CCOC(=O)COc1ccc2c(=O)cc(-c3ccccc3)oc2c1 |  | inactive
29 | NCCCC[C@H](NC(=O)[C@@H]1CCCN1C(=O)[C@@H]1CSSC[C@H](N)C(=O)N[C@@H](Cc2ccc(O)cc2)C(=O)N[C@@H](Cc2ccccc2)C(=O)N[C@@H](CCC(N)=O)C(=O)N[C@@H](CC(N)=O)C(=O)N1)C(=O)NCC(N)=O |  | inactive
30 | COc1cc(C)c(/C=C/C(C)=C/C=C/C(C)=C/C(=O)O)c(C)c1C | 33.4 µM (active) | 
31 | NC(=O)C(=O)NN=Cc1ccc([N+](=O)[O-])o1 | 39.8 µM (active) | 
32 | C[C@@H](NCCCc1cccc(C(F)(F)F)c1)c1cccc2ccccc12 | 39 µM (active) | 
33 | COCCOC(=O)C1=C(C)NC(C)=C(C(=O)OC/C=C/c2ccccc2)C1c1cccc([N+](=O)[O-])c1 (centres undefined) |  | inactive
34 | COc1ccc(C(=O)CC(=O)c2ccc(C(C)(C)C)cc2)cc1 | 18.5 µM (active) | 
35 | Cc1ccc2c(Cl)cc(Cl)c(O)c2n1 |  | inactive
36 | OC[C@]1(O)OC[C@@H](O)[C@H](O)[C@@H]1O |  | inactive
37 | CCN(CC)CCNC(=O)c1c(C)[nH]c(/C=C2\C(=O)Nc3ccc(F)cc32)c1C |  | inactive
38 | CC(C)=CCC1=C(O)c2ccccc2C(=O)C1=O | 1.36 µM (active) | 
39 | C=C1C(CCl)(CCl)C2(Cl)C(Cl)C(Cl)C1(Cl)C2(Cl)Cl (centres undefined) | 76.7 µM (active) and 35.7 µM (active) | 
